Screens deposited in PubChem BioAssay by National Center for Advancing Translational Sciences (NCATS).
B2AR arrestin ag: qHTS assay of beta-arrestin-biased ligands of beta2-adrenergic receptor: NCGC Sytravon Library Screen; 44,000 tested, under 10 active; HTLA Tango cells, beta-arrestin recruitment, luciferase luminescence, 18 h; AID 1347077, 2019; Potency, µM (highest dose often 46.1 µM), actives largely listed as activators; Beta-2 adrenergic receptor (Homo sapiens), P07550
Target sequence (P07550 whole entry, looked up): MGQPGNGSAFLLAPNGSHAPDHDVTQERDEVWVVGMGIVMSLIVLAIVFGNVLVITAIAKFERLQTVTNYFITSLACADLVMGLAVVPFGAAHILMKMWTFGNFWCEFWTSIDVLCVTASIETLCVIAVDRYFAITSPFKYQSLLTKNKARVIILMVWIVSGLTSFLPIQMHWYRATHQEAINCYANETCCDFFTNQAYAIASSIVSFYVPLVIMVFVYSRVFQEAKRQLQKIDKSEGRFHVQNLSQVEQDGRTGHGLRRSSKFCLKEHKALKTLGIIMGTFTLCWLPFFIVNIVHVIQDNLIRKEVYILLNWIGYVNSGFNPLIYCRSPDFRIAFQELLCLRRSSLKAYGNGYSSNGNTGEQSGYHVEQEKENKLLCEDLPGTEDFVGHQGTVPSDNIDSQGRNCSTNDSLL
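Tango cells expressing recombinant beta2-AR and beta-arrestin were treated with compounds (up to 46 microM titration) in DMEM with 1% FBS for 18 hr at 37 degrees C. Beta-arrestin recruitment drove tTA-dependent luciferase, read by luminescence; curves were fitted and classed.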
GALC G270D up: A Novel Cell-Based Assay to Identify Small Molecules for B -Galactocerebrosidase; P54803; 145M-Twi-hGALC-G270D cells, HMU-beta-Gal fluorescence, 48 h; Potency, µM (top dose mostly 57.5 µM), hits mostly activators; actives 0.1% (n = 45,000); note: nearly all actives have a fitted effect of over 65% in size
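qHTS, 1536-well; 145M-Twi-hGALC-G270D cells (WT line also made) in DMEM/F12 + 10% FBS; compound incubation on live cells; HMU-β-gal 0.1 mM final, pH 5.2, NaTC; carbonate stop; fluorescence increase = enhanced residual activity.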
NTMT1 inhibitor: Primary qHTS for Inhibitors of N-terminal methyltransferase 1 (NTMT1): MTaseGlo Assay | NTMT1 MTase-Glo SAH luminescence, purified enzyme | Potency, µM (series often up to 114 µM), most hits filed as inhibitors | actives 2.5% (n = 59,000) | AID 1645870, 2021; note: nearly all actives have a fitted effect of over 65% in size
Target sequence (Q9BV86 whole entry, looked up): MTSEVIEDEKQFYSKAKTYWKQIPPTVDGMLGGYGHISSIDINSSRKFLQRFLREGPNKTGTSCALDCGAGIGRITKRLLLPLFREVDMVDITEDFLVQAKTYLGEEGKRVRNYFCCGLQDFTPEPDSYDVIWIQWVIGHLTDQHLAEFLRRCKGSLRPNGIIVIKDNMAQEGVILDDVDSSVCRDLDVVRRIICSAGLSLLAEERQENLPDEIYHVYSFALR
DRV1 agonist: qHTS for Agonists of Human Resolvin D1 Receptor DRV1 | activation, % at 76.9 µM | AID 1346428, 2018 | CHO-K1 GPR32 beta-arrestin PathHunter luminescence, 90 min; zero percent set by DMSO-only wells | actives 2.5% (n = 48,000);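 active = activation of at least 60% and not above a set upper limit, about 1 call in 100 departs from these limits; inconclusive = activation of 40% to 60%, or above that upper limit; inactive = activation under 40%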
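Luminescent readout of beta-Gal complementation quantifies ligand-induced beta-arrestin association with GPR32 in CHO-K1 cells; 90 min compound incubation at 37 °C, detection 1 h at room temperature.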
GALK inhibitor: qHTS Assay for Inhibitors of Human Galactokinase (GALK): NCGC Sytravon Library Screen | 44,000 tested, under 10 active | P51570 | Potency, µM (top dose mostly 57.5 µM), actives largely listed as inhibitors | recombinant GALK, Kinase-Glo ATP luminescence, 1 h
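Luminescent ATP-depletion readout (Kinase-Glo Plus, 10 min) after 1 h RT reaction of 5 nM GALK, 35 uM ATP, 100 uM galactose, pH 8.0 HEPES buffer. Decreased kinase activity scored as inhibition.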
Each line names hits and unclear results; the compound was inactive in the other large screens; ! = a repeat was not active. A selection: hits, their analogues and other compounds. The true share with any hit is near 3.6%. Unless noted, calls come from the whole dose curve; as a rule, active = well fitted curve in the direction sought with a large enough effect; inconclusive = small, poorly fitted or top-dose-only effect, or another doubt; inactive = no such curve, though single readings can be large; an effect the other way counts as inactive or inconclusive.

CCc1ccc(N(C)S(=O)(=O)c2ccc3[nH]cc(C(=O)NCC4CCCO4)c(=O)c3c2)cc1 (stereo not given)	DRV1 agonist 110.3
Cc1nn(C)c2c1c(C(F)(F)F)cc(=O)n2CC(=O)N1CCCCC1C (stereo not given)	DRV1 agonist 80
S=C(Nc1ccccn1)c1ccccn1	NTMT1 inhibitor 8.9µM (no result: B2AR arrestin ag, GALC G270D up, DRV1 agonist, GALK inhibitor)
CCOC(=O)C1CCCN(C(=O)Cn2c(=O)cc(C)c3c(C)nn(C)c32)C1 (stereo not given)	DRV1 agonist 81
CCOC(=O)c1c(Nc2ccc(O)cc2)nnc(-c2ccccc2)c1-c1ccccc1	DRV1 agonist 66
CCN(Cc1ccccc1)C(=O)c1cc2c(=O)[nH]c3ccc(C)cc3c2s1	NTMT1 inhibitor 89µM
CCN(CC)CCOc1ccc(C(O)(Cc2ccc(Cl)cc2)c2ccc(C)cc2)cc1 (stereo not given)	DRV1 agonist 63 (no result: B2AR arrestin ag, GALK inhibitor)
Cc1cc(OI)c(C(C)C)cc1-c1cc(C(C)C)c(OI)cc1C	NTMT1 inhibitor 18µM (no result: B2AR arrestin ag, GALK inhibitor)
COc1cc(-c2nc3nc[nH]n3c2Nc2ccc(C(C)C)cc2)ccc1O	NTMT1 inhibitor 45µM
Cc1cnc(-c2ccccc2C(C)C)nc1NCc1ccc(C2CCCNC2)cc1 (stereo not given)	none (no result: B2AR arrestin ag, GALC G270D up, DRV1 agonist, GALK inhibitor)
O=C1Cc2cc(C(=O)c3ccco3)ccc2N1	none (no result: B2AR arrestin ag, GALC G270D up, DRV1 agonist, GALK inhibitor)
O=C(NCCc1ccccc1)C1CCN(c2nc(-c3ccc(Br)cc3)cs2)CC1	NTMT1 inhibitor 5µM (no result: B2AR arrestin ag, GALC G270D up, DRV1 agonist, GALK inhibitor)
CCOC(=O)c1ccc(NC(=O)c2c(NCc3cccc(OC)c3OC)sc3c2CCC3)cc1	NTMT1 inhibitor 56µM
CCCCCCCC(=O)[O-].CCCCCCCC(=O)[O-].[Zn+2]	NTMT1 inhibitor 20µM (no result: B2AR arrestin ag, GALK inhibitor)
Cc1ccc(Cl)cc1-n1ncc2c(NC3CCCCC3)ncnc21	DRV1 agonist 68
COc1ccc2c(c1)c(=O)c(S(=O)(=O)c1ccc(C)cc1)cn2Cc1ccccc1C	none
CCN(c1ccc(C)cc1)S(=O)(=O)c1nnc(NC(=O)c2cccs2)s1	DRV1 agonist 84.6
CCOC(=O)N1CCc2c(sc(NCc3cccs3)c2C(=O)Nc2ccc(OC)cc2OC)C1	GALC G270D up inconclusive
Cc1cc(C(=O)N2CCN(c3ccccc3F)CC2)c2c(C)nn(-c3ccccc3)c2n1	none
COc1ccc(OC)c(C(=O)Nc2nc(-c3ccccc3)cs2)c1	none (no result: B2AR arrestin ag, GALC G270D up, DRV1 agonist, GALK inhibitor)
O=c1cc(COc2ccccc2Cl)nc2scc(-c3ccccc3)n12	DRV1 agonist 86
CC(=O)c1ccc(N2CCN(S(=O)(=O)c3ccc4c(c3)oc(=O)n4C)CC2)cc1	none (no result: B2AR arrestin ag, GALC G270D up, DRV1 agonist, GALK inhibitor)
O=C(NCCc1ccccc1)c1ccc(Cn2c(SCc3ccccc3F)nc3cccnc32)cc1	NTMT1 inhibitor 89µM
Cc1ccc(CN2C(=O)N(c3ccc(F)cc3)C(=O)C2CC(=O)Nc2ccc(Cl)cc2)cc1 (stereo not given)	none
Clc1cccc(-n2ncc3c(NC4CCCCC4)ncnc32)c1	NTMT1 inhibitor inconclusive, DRV1 agonist 109
Cc1cccc(NC(=O)c2sc3nc(-c4cc5ccc(O)cc5oc4=O)[nH]c(=O)c3c2C)c1	NTMT1 inhibitor 7.1µM
Cc1cc(=O)n(CC(=O)N2CCN(c3ccc(F)cc3)CC2)c2c1c(C)nn2C	DRV1 agonist 71
CC(C)NC[C@H](O)COc1cccc2ccccc12	none (no result: B2AR arrestin ag, GALC G270D up, NTMT1 inhibitor, GALK inhibitor)
COc1cccc(C(=O)Nc2ccc(-n3nncc3-c3ccccc3)cc2)c1OC	NTMT1 inhibitor 56.2µM
Oc1ccc(Nc2ccccc2F)c2cccnc12	NTMT1 inhibitor 28µM (no result: B2AR arrestin ag, GALC G270D up, DRV1 agonist, GALK inhibitor)
Cc1ccc(NC(=O)c2sc3nc4c(cc3c2N)CN(Cc2ccccc2)CC4)cc1	DRV1 agonist 116
CCn1c(SCC(=O)Nc2cc(C)ccc2F)nnc1-c1ccccc1O	DRV1 agonist 82
[2H]c1nc(C)nc([2H])c1-c1cc(NC[C@@H](C)c2cccc3c(C(=O)NC)ccnc23)ncn1	none (no result: B2AR arrestin ag, GALC G270D up, DRV1 agonist, GALK inhibitor)
CCN1CCc2nc3sc(C(=O)Nc4cccc(Cl)c4C)c(N)c3cc2C1	NTMT1 inhibitor inconclusive, DRV1 agonist 121
C[C@@H]1O[C@@H](O[C@H]2[C@H](OC(=O)[C@]34CCC(C)(C)C[C@H]3C3=CCC5[C@@]6(C)CC[C@H](O[C@@H]7O[C@H](C(=O)O)[C@@H](O)[C@H](O)[C@H]7O[C@@H]7O[C@H](CO)[C@H](O)[C@H](O)[C@H]7O)[C@@](C)(C=O)C6CC[C@@]5(C)[C@]3(C)C[C@H]4O)O[C@H](C)[C@H](O[C@@H]3O[C@H](C)[C@H](O)[C@H](O)[C@H]3O)[C@@H]2O)[C@H](O)[C@H](O)[C@H]1O[C@@H]1OC[C@@H](O)[C@H](O[C@@H]2O[C@H](CO)[C@@H](O)[C@H](O)[C@H]2O)[C@H]1O (stereo not given in full)	none (no result: B2AR arrestin ag, GALC G270D up, DRV1 agonist, GALK inhibitor)
CCN(c1ccccc1)S(=O)(=O)c1nnc(NC(=O)c2cccs2)s1	none
CCCCNc1ncc2c(-c3ccc(CN4CCN(C)CC4)cc3)cn(C3CCC(O)CC3)c2n1 (stereo not given)	NTMT1 inhibitor 79.4µM! (no result: B2AR arrestin ag, GALC G270D up, DRV1 agonist, GALK inhibitor)
Cc1ccccc1Nc1c(-c2c[nH]c3ccccc23)nc2cccc(C)n12	DRV1 agonist 63
COC(=O)c1ccc2c(c1)N(CC(=O)Nc1cccc(C(F)(F)F)c1)C(=O)c1ccccc1S2	DRV1 agonist 107
CC(NC(=O)c1ccc(Cn2c(=O)c3cccn3c3cccnc32)cc1)c1ccccc1 (stereo not given)	NTMT1 inhibitor inconclusive
COCCNC(=O)c1ccc2c(c1)N(Cc1ccc(C(F)(F)F)cc1)C(=O)c1ccccc1S2	none
COC(=O)c1ccc2c(c1)N(CC(=O)Nc1ccc(OC)c(Cl)c1)C(=O)c1ccccc1S2	none
Nc1ncnc2c([C@@H]3N[C@H](CO)[C@@H](O)[C@H]3O)c[nH]c12	none (no result: B2AR arrestin ag, GALC G270D up, DRV1 agonist, GALK inhibitor)
CCOc1ccc(N(C)S(=O)(=O)c2ccc3[nH]cc(C(=O)NCc4ccccc4)c(=O)c3c2)cc1	none
Cc1ccc(C2N=C(Nc3nc4ccccc4o3)NC3=C2C(=O)CCC3)cc1 (stereo not given)	none (no result: B2AR arrestin ag, GALC G270D up, DRV1 agonist, GALK inhibitor)
CCOc1ccccc1C(=O)Nc1ccc(-n2nncc2-c2ccccc2)cc1	none
CC(C)(C)c1ccc(/C=C/C(=O)Nc2ccc(S(N)(=O)=O)cc2)cc1	DRV1 agonist 94
O=C(CC1C(=O)OCCN1Cc1ccccc1)Nc1cccc(C(F)(F)F)c1 (stereo not given)	DRV1 agonist 112
O=C(O)c1c(-c2ccccc2)no[n+]1[O-]	none (no result: B2AR arrestin ag, GALC G270D up, DRV1 agonist, GALK inhibitor)
CCCCC(CC)CN=C(N)NC(N)=NCCCCCCN=C(N)NC(N)=NCC(CC)CCCC (stereo not given)	NTMT1 inhibitor 3.2µM (no result: B2AR arrestin ag, GALK inhibitor)
COc1cccc(C2=C(C(C)=O)Sc3nncn3N2C(C)=O)c1	none
O=C(c1ccc(-c2cnc3c(O)cccc3c2)cc1)N1CCNCC1	none (no result: B2AR arrestin ag, GALC G270D up, DRV1 agonist, GALK inhibitor)
O=C(O)c1ccc(-n2cccc2/C=C2\SC(=O)N(Cc3ccc(F)cc3)C2=O)cc1	NTMT1 inhibitor 79µM (no result: B2AR arrestin ag, GALC G270D up, DRV1 agonist, GALK inhibitor)
O=C(/C=C/c1ccc2ccc(C(F)(F)F)cc2n1)c1ccncc1	none (no result: B2AR arrestin ag, GALC G270D up, DRV1 agonist, GALK inhibitor)
